Screens as filed in PubChem.
Sampled rows, rich in hits. Any-hit rate of the full collection: about 3.6%.
mHTT-CaM PPI inh – inhibitors of human mutant huntingtin-calmodulin interaction. P42858. inhibition, % at 15 µM. AlphaScreen His-mHTT/GST-CaM binding, luminescence. 190,000 tested, 3.6% active
Pf apPOL block – Pf-apPOL DNA polymerase inhibition | 210,000 tested, 0.25% active | AID 1794808 | Recombinant Pf-apPOL, molecular beacon fluorescence, 1.5 h | inhibition, % at 10 µM
Numbers stand for hits; – = inactive; · = no result given. No stated cut-off is given here; in the data, active means inhibition above about 50%; inactive means the rest.

SMILES	mHTT-CaM PPI inh	Pf apPOL block
C=CCc1cc(OC)ccc1OCC(O)CN1CCN(c2ccccc2F)CC1 (configuration not stated)	–	–
CC(=O)NC(c1ccc(Cl)cc1Cl)c1cc(Cl)c2cccnc2c1O (configuration not stated)	100	–
O=C(NCc1cccc(F)c1)c1ccnc(N2CCNC(c3ccccc3)C2)c1 (configuration not stated)	–	–
Cc1nc2ccccc2c(=O)n1CC1CCCO1 (configuration not stated)	–	–
O=C(Nc1ccc(NC(=O)c2ccco2)cc1)c1cccc(OCc2ccccc2)c1	–	–
O=S(=O)(c1cccnc1)N1CCC(c2nc(C3CC3)no2)C1 (configuration not stated)	–	–
Cc1ccc(O)c(NC(=O)c2nn3c(c2Cl)NC(c2ccccc2)CC3C(F)(F)F)c1 (configuration not stated)	54	–
